Test [1] is described as follows: cAMP Responsive Elements (CRE) small molecule antagonists, cell-based qHTS assay: qHTS cell viability counter screen (AID 2060913). Further: nearly all actives have a fitted effect of over 40% in size. The essentials:
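Cytotoxicity counter screen multiplexed with the CRE-bla antagonist read: HEK293T cells in DMEM with dialyzed FBS and 25 mM HEPES were treated 3 hrs under 0.25 uM final NKH477, then viability measured by CellTiter-Glo luminescence.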

Test [2] is described as follows: cAMP Responsive Elements (CRE) small molecule agonists, cell-based qHTS assay: qHTS cell viability counter screen (AID 2060914). Further: nearly all actives have a fitted effect of over 50% in size. A digest of the protocol:
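Cytotoxicity was measured as ATP luminescence (CellTiter-Glo, 30 min at room temperature) in the same wells as the CRE-bla FRET read-out. HEK293T CRE-bla cells had 3 h compound exposure at 37C/5% CO2.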

Consider seven compounds from PubChem BioAssay (Tox21).

Records with an inconclusive call do not appear. A call without a number means that no potency is given here. Active and inactive are the calls of the source. The call rests on the fitted dose curve; in most records, active means well fitted cell-killing curve with a large enough effect in the repeat runs; inconclusive means weak or mixed curves, or effect the other way; inactive means flat fitted curve, though single readings scatter.

For `OCc1ccccn1`, the Potency result in test [1] and in test [2] was “inactive” each time.
As to `Cc1cc(C(C)(C)C)c(O)c(C(C)(C)C)c1`, the Potency entry in test [1] and in test [2] was “inactive” each time.
As for `CCCCCCCOC(=O)c1ccccc1C(=O)OCCCCCCC`, the Potency entry in test [1] and in test [2] was “inactive” each time.
On to `c1ccc(-c2ccc(C(c3ccccc3)n3ccnc3)cc2)cc1` (centres undefined), for which the Potency entry in test [1] and in test [2] was “inactive” throughout.
Consider `C/C=C(/C(=C/C)c1ccc(O)cc1)c1ccc(O)cc1`, for which the Potency result in test [1] and in test [2] was “inactive” each time.
As for `Oc1cccc2ccccc12`, the Potency entry in test [1] and in test [2] was “inactive” throughout.
On to `CCC(=O)/C=C/C1C(C)=CCCC1(C)C` (centres undefined), for which the Potency entry in test [1] and in test [2] was “inactive” each time.
